Assay outcomes (PubChem BioAssay)
BLM helicase inh – qHTS Assay for Inhibitors of Bloom's syndrome helicase (BLM). RecQ-like DNA helicase BLM (Homo sapiens), P54132. recombinant BLM DNA unwinding, fluorescence dequenching. Potency, µM (highest dose often 56.1 µM), hits mostly inhibitors. hit rate 0.2% among 350,000. AID 2528, 2010; further: nearly all actives have a fitted effect of over 35% in size
RECQ1 inh-1 – qHTS Assay for Inhibitors of RecQ-Like Dna Helicase 1 (RECQ1). AID 2549, 2010. RECQ1 DNA unwinding, red fluorescence kinetic read. hit rate 0.54% among 240,000. Potency, µM (series often up to 57.3 µM), actives largely listed as inhibitors. ATP-dependent DNA helicase Q1 (Homo sapiens), P46063; further: nearly all actives have a fitted effect of over 30% in size
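RECQ1T1 50 nM; forked duplex (20 bp + 30-nt ss tails) 200 nM, ATP 2 mM final; pH 8.0, 2 mM MgCl2, 2.5 ug/ml poly(dI-dC); 15 min compound preincubation; discontinuous kinetic read over 2 h at RT.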
WRN inhibitor – qHTS for Inhibitors of WRN Helicase | Bifunctional 3'-5' exonuclease/ATP-dependent helicase WRN (Homo sapiens), Q14191 | Potency, µM (doses to about 114 µM), hits mostly inhibitors | WRN helicase unwinding, fluorescent forked duplex, kinetic | AID 651768, 2012 | hit rate 0.46% among 360,000; further: nearly all actives have a fitted effect of over 55% in size
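Primary qHTS, 1536-well format. 20 nM WRN + compound, 15 min RT; start with 100 nM forked fluorophore/quencher duplex, 2 mM ATP (final); kinetic read ex 525/em 598 nm.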
L3MBTL1 block – qHTS Assay for the Inhibitors of L3MBTL1 | Lethal(3)malignant brain tumor-like protein 1 (Homo sapiens), Q9Y468 | Potency, µM (titrated, usually from 57.1 µM), hits mostly inhibitors | hit rate 0.66% among 230,000 | AlphaScreen L3MBTL1–H3K9me1 peptide binding; further: nearly all actives have a fitted effect of over 60% in size
Target sequence (Q9Y468 whole entry, looked up): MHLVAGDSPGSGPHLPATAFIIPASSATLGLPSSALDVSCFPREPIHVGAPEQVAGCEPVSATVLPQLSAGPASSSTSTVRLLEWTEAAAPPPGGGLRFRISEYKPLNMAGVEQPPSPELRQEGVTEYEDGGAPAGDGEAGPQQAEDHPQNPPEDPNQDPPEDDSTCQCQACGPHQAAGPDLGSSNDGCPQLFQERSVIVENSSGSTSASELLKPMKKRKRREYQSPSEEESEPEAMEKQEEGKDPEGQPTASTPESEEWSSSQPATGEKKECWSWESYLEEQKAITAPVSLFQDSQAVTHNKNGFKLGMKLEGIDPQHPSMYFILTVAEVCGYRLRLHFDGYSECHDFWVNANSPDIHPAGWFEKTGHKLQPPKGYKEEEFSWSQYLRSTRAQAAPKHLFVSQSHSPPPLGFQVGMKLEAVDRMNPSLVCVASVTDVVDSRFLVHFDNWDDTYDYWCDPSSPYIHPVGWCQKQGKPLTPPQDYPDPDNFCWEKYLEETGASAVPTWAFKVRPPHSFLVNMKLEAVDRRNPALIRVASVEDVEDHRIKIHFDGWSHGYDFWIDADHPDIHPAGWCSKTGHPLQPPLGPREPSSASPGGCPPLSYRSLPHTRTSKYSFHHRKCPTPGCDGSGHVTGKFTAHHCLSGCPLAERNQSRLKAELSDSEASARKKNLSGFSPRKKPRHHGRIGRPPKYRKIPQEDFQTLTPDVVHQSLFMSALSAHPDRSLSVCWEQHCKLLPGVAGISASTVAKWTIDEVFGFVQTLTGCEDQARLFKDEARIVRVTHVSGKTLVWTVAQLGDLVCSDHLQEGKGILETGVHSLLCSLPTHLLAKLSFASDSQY
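Read-out is AlphaScreen signal from streptavidin donor and nickel chelate acceptor beads (10 ug/mL final each) bridging L3MBTL1 (50 nM) and biotinylated K9-monomethylated H3(1-15) peptide (75 nM), after 30 min compound exposure at room temperature.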
FEN1 inhibitor – qHTS Assay for the Inhibitors of Human Flap endonuclease 1 (FEN1). P39748. AID 588795, 2011. Recombinant FEN1 flap cleavage, fluorescence, 15 min. Potency, µM (doses to about 114 µM), usual class: inhibitors. hit rate 0.35% among 390,000; further: nearly all actives have a fitted effect of over 65% in size
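Reaction started by adding substrate (50 nM final) to 10 nM enzyme after 15 min room-temperature compound preincubation. Reads at 0 and 15 min, with data normalized and fitted to a four-parameter Hill equation.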
RECQ1 inh conf – Confirmation qHTS Assay for Inhibitors of RecQ-Like Dna Helicase 1 (RECQ1) | shares compounds with RECQ1 inh-1 | RECQ1 helicase DNA unwinding, fluorescence | Potency, µM (doses to about 229 µM), most hits filed as inhibitors | hit rate 28% among 610 | AID 2708, 2010; further: nearly all actives have a fitted effect of over 45% in size
RECQ1 ADP FP – Counterscreen for RECQ1 Inhibitors: ADP Fluorescence Polarization Displacement Assay | shares compounds with RECQ1 inh-1 | ADP fluorescence polarization displacement counterscreen | Potency, µM (series often up to 228 µM), most hits filed as inhibitors | hit rate 27% among 530 | AID 2711, 2010; further: nearly all actives have a fitted effect of over 45% in size
RECQ1 inh-2 – Confirmation qHTS Assay for Inhibitors of RecQ-Like Dna Helicase 1 (RECQ1) - Round 2 Cherry Picks. shares compounds with RECQ1 inh-1. recombinant RECQ1 DNA unwinding, red fluorescence. Potency, µM (highest dose often 119 µM), most hits filed as inhibitors. hit rate 15% among 1,100. AID 504841, 2011; further: nearly all actives have a fitted effect of over 50% in size
Large screens that a line does not name were inactive (follow-up assays come after a bar, where shown); ! = not active in a repeat. Most compounds without a hit are left out; they make up all but 0.99% or so of the library. The call rests on the fitted dose curve; in most records, active means well fitted curve in the direction sought with a large enough effect; inconclusive means small, poorly fitted or top-dose-only effect, or another doubt; inactive means no such curve, though single readings can be large; an effect the other way counts as inactive or inconclusive.

CC(N)[C@H](O)c1ccc(O)c(O)c1 (some centres undefined)	RECQ1 inh-1 6.3µM, FEN1 inhibitor 14µM (no result: BLM helicase inh, WRN inhibitor, L3MBTL1 block) | RECQ1 inh conf inactive | RECQ1 ADP FP 13µM
N#CC(C#N)=Cc1ccc(-c2ccccc2)o1	none (no result: WRN inhibitor, FEN1 inhibitor)
CCCCn1c(N)c(C(=O)NCCN2CCOCC2)c2nc3ccccc3nc21	none
COc1ccc(OC)c(C(O)C(C)N)c1 (centres undefined)	none
COc1ccc(C(c2nnnn2-c2c(C)cccc2C)N2CCC3(CC2)C(=O)NCN3c2ccccc2)cc1 (centres undefined)	none (no result: BLM helicase inh, RECQ1 inh-1, L3MBTL1 block, FEN1 inhibitor)
Nc1c(C(=O)NCCN2CCOCC2)c2nc3ccccc3nc2n1Cc1ccccc1	none
CCC(C)NC(=O)c1c(N)n(Cc2ccc3c(c2)OCO3)c2nc3ccccc3nc12 (centres undefined)	BLM helicase inh inconclusive, RECQ1 inh-1 inconclusive | RECQ1 inh-2 inactive
COC(=O)C1=C(c2cccc(OC)c2OC)C[C@@H]2CC[C@H]1N2C(=O)NCCS(C)=O (some centres undefined)	none (no result: BLM helicase inh, RECQ1 inh-1, L3MBTL1 block)
COc1ccc(CCNC(=O)c2c(N)n(CCN3CCOCC3)c3nc4ccccc4nc23)cc1	none
C[C@@H](N)[C@@H](O)c1ccc(O)c(O)c1	RECQ1 inh-1 2.5µM (no result: WRN inhibitor, L3MBTL1 block, FEN1 inhibitor) | RECQ1 inh conf inactive | RECQ1 ADP FP inconclusive
Cc1cc2c(C(C)C)c(O)c(O)c(C=O)c2c(O)c1-c1c(C)cc2c(C(C)C)c(O)c(O)c(C=O)c2c1O	BLM helicase inh 28µM!, RECQ1 inh-1 14µM!, L3MBTL1 block inconclusive, FEN1 inhibitor 2.5µM (no result: WRN inhibitor) | RECQ1 inh conf 22µM | RECQ1 ADP FP 14µM
CCOC(=O)c1cnc(N2CC2)nc1N	none (no result: BLM helicase inh, RECQ1 inh-1, L3MBTL1 block)
CCCn1cc2c3c(cccc31)C1CC(C)CN(C)C1C2 (centres undefined)	none (no result: WRN inhibitor, L3MBTL1 block, FEN1 inhibitor)
CC(O)C(C)OC(=O)[C@@H]1C[C@@H]2c3cccc4c3c(cn4C(C)C)C[C@H]2N(C)C1 (some centres undefined)	RECQ1 inh-1 35µM! (no result: BLM helicase inh, WRN inhibitor, L3MBTL1 block, FEN1 inhibitor) | RECQ1 inh-2 56µM
C[C@H](N)[C@H](O)c1ccc(O)c(O)c1	RECQ1 inh-1 1.8µM (no result: WRN inhibitor, L3MBTL1 block, FEN1 inhibitor) | RECQ1 inh conf inactive | RECQ1 ADP FP 11µM
CCC(C)NC(=O)c1c(N)n(CCCOC)c2nc3ccccc3nc12 (centres undefined)	BLM helicase inh inconclusive, RECQ1 inh-1 inconclusive | RECQ1 inh-2 inactive
CC(C)(C)C(O)C(Oc1ccc(-c2ccccc2)cc1)n1cncn1 (centres undefined)	none (no result: WRN inhibitor, L3MBTL1 block, FEN1 inhibitor)
